# SMARCA2 activ: increases SMARCA2 function in MMTV reporter cells. 370,000 compounds, 1% hits. activation, % at 9.1 µM. MG213 cells, MMTV-luciferase reporter, dexamethasone, overnight; in the data active = activation above about 7.8%;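 note: 0% = vehicle wells and 100% = reference activator wells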
# CDK5 p35 inh: blocks human CDK5/p35 kinase activity; AID 488839; Recombinant CDK5/p35, ADP-Glo luminescence, 60 min; 330,000 compounds, 0.01% hits; inhibition, % at 10 µM;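 active = highest replicate inhibition of at least 50% and at least 75% of replicates reaching 50%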;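 note: plate controls were DMSO neutral control for no effect and GW8510 at 10 µM for full effect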
# dFosB act-1: activators of mouse delta FosB homodimer; AID 493131; 340,000 compounds, 0.99% hits; P13346; purified delta FosB, TAMRA-CDK5 oligo fluorescence polarization; percent of positive-control signal above neutral wells; activation, % at 25 µM;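 active = mean activation above about 17%, with every replicate also reaching it, limit read from the data, passing the limit was not always enough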
# Rtt109 Vps75: blocks Candida albicans Rtt109/Vps75 acetyltransferase activity | inhibition, % at 34.9 µM | AID 540336 | purified Rtt109/Vps75, ThioGlo CoA-SH fluorescence, 4 h | Q5AAJ8 | 330,000 compounds, 0.16% hits;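 active = inhibition of at least 50% in every replicate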
# Target sequence (Q5AAJ8 whole entry, looked up): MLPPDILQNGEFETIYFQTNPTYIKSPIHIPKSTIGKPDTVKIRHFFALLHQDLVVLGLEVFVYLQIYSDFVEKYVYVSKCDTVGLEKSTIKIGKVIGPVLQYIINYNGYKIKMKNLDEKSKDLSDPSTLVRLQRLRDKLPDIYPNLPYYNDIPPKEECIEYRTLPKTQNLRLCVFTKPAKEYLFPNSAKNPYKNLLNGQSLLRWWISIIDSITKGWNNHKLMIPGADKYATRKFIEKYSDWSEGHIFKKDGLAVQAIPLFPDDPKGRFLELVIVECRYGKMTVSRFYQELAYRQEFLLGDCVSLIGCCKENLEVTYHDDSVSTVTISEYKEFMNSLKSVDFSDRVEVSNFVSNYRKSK
# Dyrk1A ADPGlo: inhibitors of rat Dyrk1A kinase. Q63470. ADP-Glo luminescence, NFATc1 peptide. inhibition, % at 12.5 µM. 310,000 compounds, 0.43% hits; in the data active = inhibition above about 50%;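 note: plate controls were vehicle with enzyme for no effect and no enzyme for full effect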
# esBAF inh: blocks esBAF chromatin remodeling in mouse ES cells | AID 602393 | 350,000 compounds, 2% hits | Bmi1-luciferase knock-in reporter, 24 h; 100% = twice the neutral-well signal | reporter increase, % at 12.5 µM; in the data active = activation above about 40%;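 note: 0% = median of the plate's neutral control wells and 100% = double that signal; a rise in the Bmi1 reporter signal indicates esBAF inhibition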
# dFosB act-2: activators of mouse delta FosB homodimer DNA binding. shares compounds with dFosB act-1. activation, % at 24.9 µM. 2,400 tested, under 10 active. AID 588690. purified delta FosB, TAMRA-CDK5 oligo fluorescence polarization; normalised: neutral wells 0, positive control 100;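 active = highest replicate activation at or above 34% and every replicate reaching that threshold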;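 note: higher polarization means more probe DNA bound by delta FosB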
# Numbers without * were called inactive; ? = inconclusive; . = no result shown. Sampled rows, rich in hits. Any-hit rate of the full collection: about 3.2%.
SMILES,SMARCA2 activ,CDK5 p35 inh,dFosB act-1,Rtt109 Vps75,Dyrk1A ADPGlo,esBAF inh,dFosB act-2
COc1cc2c(cc1OC)-c1cc3ccc4c(c3c[n+]1CC2)OCO4,-2,-1,38*,2,16,4,-22
Cc1cccc(C(=O)Oc2ccc(/C=N/NC(=O)c3ccc(O)cc3)cc2)c1,-1,-1,34*,-6,-1,-1,1
C#CCOc1nc(Nc2cccc([N+](=O)[O-])c2)nc(OCC#C)n1,-1,-2,29*,10,4,-3,2
CC(=O)c1sc(NC(=O)CCS(=O)(=O)c2ccc(Cl)cc2)nc1C,2,1,21*,-27,-12,.,0
NC(=O)c1nsc(C(=O)N(c2ccc(F)cc2)C(C(=O)NC2CCCC2)c2ccncc2)c1N (centres undefined),-4,-3,9,-1,-2,6,.
C[C@@H]1CN([C@H](C)CO)C(=O)Cc2cc(NC(=O)C3CCCCC3)ccc2O[C@H]1CN(C)C(=O)NC1CCCCC1,.,.,.,.,.,-2,.
Cc1ccc(-c2c(C(=O)N/N=C/c3ccoc3)nnn2-c2nonc2N)cc1,-1,1,-3,26,1,-9,.
Cc1noc(C)c1NC(=O)N[C@@H]1C=C[C@H](CC(=O)NCCCN(C)C)O[C@H]1CO,.,.,.,.,.,-6,.
C[C@H](Cc1ccccc1)Nc1ncnc2c1ncn2[C@@H]1O[C@H](CO)[C@@H](O)[C@H]1O,3,0,1,2,-3,9,.
C[C@@H]1CN([C@@H](C)CO)C(=O)CCCn2cc(nn2)CO[C@H]1CN(C)CC1CCCC1,.,.,.,.,.,-2,.
Cc1ccc(-c2c(C(=O)N/N=C/c3ccc4c(c3)OCO4)nnn2-c2nonc2N)cc1,-4,.,45*,0,.,0,0
O=S(=O)(c1cnc[nH]1)N1CCc2ccccc21,0,3,20*,7,0,-11,2
Cc1cccc(NC(=O)CN2C(=O)N/C(=C/c3cc(C)n(C(C)C)c3C)C2=O)c1,-1,-5,-2,-5,.,-4,.
Cc1cc(C)n2cc(CSc3nc4cc(Cl)ccc4o3)nc2n1,5,0,1,1,11,1,.
CC(=O)n1cc(/C=N/NC(=O)c2ccccc2O)c2ccccc21,3,-2,29*,-8,14,?,3
Cc1ccc(/C=N/NC(=O)c2cc3c(ccc4ccccc43)o2)o1,2,-1,25*,9,2,4,-1
CN(c1ccc(OCC(=O)OCC(=O)c2c(N)n(C)c(=O)n(C)c2=O)cc1)S(=O)(=O)c1ccc2ccccc2c1,1,0,33*,4,-1,-17,-1
Cc1ccc(C(=O)NCC(=O)Nc2ccc(C)c(S(=O)(=O)Nc3ccc(Cl)cc3)c2)s1,2,-11,36*,2,3,.,0
CCCCOc1ccc(C(=O)Nc2ccc(C)cc2[N+](=O)[O-])cc1,-2,0,3,-3,0,.,.
COc1ccccc1S(=O)(=O)N(C)C[C@@H]1Oc2cc(C#CCC3CCCC3)ccc2S(=O)(=O)N([C@@H](C)CO)C[C@@H]1C,.,.,.,.,.,1,.
O=C(Nc1ccc(N2CCCCC2)cc1)c1ccccc1,3,-2,-10,-33,3,-8,.
Cc1cccn2c(=O)c(/C=N/O)c(Nc3ccccc3F)nc12,-1,3,20*,-6,-4,.,1
Cc1cccn2c(=O)c3cc(C(=O)NCCc4ccccc4)c(=N)n(Cc4ccco4)c3nc12,-3,-1,5,-7,-4,-3,.
C/C=C/c1ccc2c(c1)O[C@H](CN(C)C(=O)Nc1cc(F)ccc1F)[C@H](C)CN([C@H](C)CO)S2(=O)=O,.,.,.,.,.,3,.
Fc1ccccc1-c1n[nH]c(=S)n1N=Cc1cccc(OCc2ccccc2)c1,-4,.,.,.,.,.,.
SMILES,SMARCA2 activ,CDK5 p35 inh,dFosB act-1,Rtt109 Vps75,Dyrk1A ADPGlo,esBAF inh,dFosB act-2
CCc1cccc2c(C(=O)COC(=O)c3ccc(O)cc3)c[nH]c12,-1,2,36*,-3,2,49*,4
CCC(=O)Nc1ccc2c(c1)C(=O)N(C)[C@@H]1CC[C@H](CC(=O)O)O[C@@H]1CO2,.,.,.,.,.,-4,.
Cc1cccc(NC(=O)CSc2cn[nH]n2)c1,-1,0,7,-3,14,4,.
CC(C)NC(=O)N(C)C[C@@H]1Oc2cc(-c3ccncc3)ccc2S(=O)(=O)N([C@H](C)CO)C[C@H]1C,.,.,.,.,.,-1,.
COc1cccc(C(=O)Nc2ccc(NC(=O)c3ccco3)c(Cl)c2)c1,3,1,23*,13,2,.,3
CCOC(=O)c1c(C)[nH]c(C(=O)COC(=O)C2CC2)c1C,7,-1,-7,-7,.,?,.
Cc1cccc(C)c1NC(=O)CN1C(=O)CCSc2ccc(S(=O)(=O)N3CCCC3)cc21,0,-2,48*,-7,-9,-4,0
Cc1ccc(C)c2c1[nH]c1ccc([N+](=O)[O-])cc12,1,12,21*,4,29,1,0
CCc1nonc1NC(=O)c1oc2ccc(F)cc2c1C,-2,0,35*,-4,1,25,1
CCN(C(=O)COC(=O)CCc1ccc(OC)cc1)c1c(N)n(Cc2ccccc2)c(=O)[nH]c1=O,4,0,42*,-16,-7,-3,1
Oc1ccccc1/C=N/N1CCCCC1,-1,-1,-1,3,-3,.,.
COc1ccc(-c2nc(Cn3c(SCc4ccc(C)cc4)nc4ccncc43)c(C)o2)cc1OC,1,0,39*,-4,-2,12,3
O=C(NCc1ccccc1Cl)c1ccc(NC2=NC3CS(=O)(=O)CC3S2)cc1 (centres undefined),-2,0,29*,11,1,-9,4
COc1cc(C2C(C#N)=C(N)Oc3cc(C)n(CCc4ccccc4)c(=O)c32)cc2c1OCO2 (centres undefined),-3,0,68*,-6,7,.,0
C[C@@H]1CCCCO[C@@H](CN(C)S(=O)(=O)c2ccc(Cl)cc2)[C@H](C)CN([C@@H](C)CO)C(=O)c2cc(NC(=O)Nc3ccc(F)cc3)ccc2O1,.,.,.,.,.,0,.
COCC(=O)Nc1ccc2c(c1)C(=O)N(C)C[C@@H](OC)[C@@H](C)CN(C)[C@@H](C)CO2,.,.,.,.,.,2,.
